High-throughput results as filed in PubChem.
FLuc counter: counter-screen for miR-21 project: firefly luciferase inhibitors or activators; Potency, µM (highest dose often 57.5 µM), for the others: at the top dose activity change, negative = inhibition, usual class: inhibitors; hit rate 6.9% among 360,000; purified FLuc, Km substrates, luminescence inhibition;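 also: plate controls were vehicle for no effect and reference inhibitor for full effect; nearly all actives have a fitted effect of over 55% in size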
Target sequence (P08659 whole entry, looked up): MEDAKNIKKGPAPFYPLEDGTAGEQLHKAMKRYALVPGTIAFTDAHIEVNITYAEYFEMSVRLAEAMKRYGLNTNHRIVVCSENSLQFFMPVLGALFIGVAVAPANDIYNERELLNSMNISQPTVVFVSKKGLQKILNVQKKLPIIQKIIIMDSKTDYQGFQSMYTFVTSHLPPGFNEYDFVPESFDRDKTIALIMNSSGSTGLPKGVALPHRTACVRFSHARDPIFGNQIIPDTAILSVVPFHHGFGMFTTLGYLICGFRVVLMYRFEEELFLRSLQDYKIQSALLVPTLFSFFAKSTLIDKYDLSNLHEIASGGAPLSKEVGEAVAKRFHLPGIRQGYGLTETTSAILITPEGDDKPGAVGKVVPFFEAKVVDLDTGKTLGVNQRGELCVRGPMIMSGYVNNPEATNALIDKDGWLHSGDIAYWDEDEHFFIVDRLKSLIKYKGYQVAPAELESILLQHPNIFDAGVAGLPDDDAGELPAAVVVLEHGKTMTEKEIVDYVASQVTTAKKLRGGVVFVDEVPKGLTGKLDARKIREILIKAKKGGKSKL
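Purified P. pyralis luciferase, 10 nM final, with Km-level 10 uM D-luciferin and 10 uM ATP in 50 mM Tris acetate pH 7.5, 10 mM Mg acetate, 0.01% Tween-20, 0.05% BSA; 6-point qHTS titration about 60 µM downward; luminescence read.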
ELG1 DNA repair: inhibitors of ELG1-dependent DNA repair in HEK293T cells; HEK293T ELG1-luciferase reporter, luminescence, 16 h; DNA damage induced by 5-fluorouridine; Potency, µM (doses to about 46.1 µM), without a hit: at the highest dose activity change, negative = inhibition, most hits filed as inhibitors; hit rate 2.3% among 330,000; also: % is scaled to controls: 0 for no effect and ±100 for the full control effect; nearly all actives have a fitted effect of over 55% in size
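Step one: seed 2,000 cells per well. Step two: pin-transfer compound or DMSO alongside 5-fluorouridine. Step three: incubate 16 hr, 37 °C, 5% CO2. Step four: add ONE-Glo, wait 30 min, read luminescence.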
Rab9 promoter act: activates the Rab9 promoter; hit rate 2.8% among 320,000; AID 485297; Huh7 Rab9 promoter-luciferase reporter, luminescence, 24 h; Potency, µM (highest dose often 9.22 µM), without a hit: top-dose activation, negative = inhibition, usual class: activators; also: % of control where 0% means no effect; nearly all actives have a fitted effect of over 60% in size
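Cell-based reporter: Huh7 stable for Rab9 promoter-driven luciferase, plated in reduced-serum medium with 10% FBS at 1500 cells/well, compound-treated 24 h at 37 °C, luminescence read after 10 min reagent.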
ELG1 genotox: genotoxicity induction in ELG1-luciferase HEK293T cells. HEK293T ELG1-luciferase reporter, luminescence, 16 h. Potency, µM (doses to about 46 µM), inactives show at the highest dose activity change, positive = activation, hits mostly activators. hit rate 1.3% among 330,000. AID 504466; also: % of control where 0% means no effect; nearly all actives have a fitted effect of over 60% in size
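16 hr compound incubation (37 °C, 5% CO2) of HEK293T cells carrying luciferase-tagged ELG1; luciferase then measured by ONE-Glo luminescence after 30 min at RT.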
SMN2 splice up: enhancers of SMN2 splice variant expression; HEK293 SMN2-luciferase splicing reporter, luminescence, 30-36 h; Potency, µM (top dose mostly 46.1 µM), inactives show top-dose activity change, positive = activation, most hits filed as activators; hit rate 2.8% among 210,000; also: % of control where 0% means no effect; nearly all actives have a fitted effect of over 55% in size
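qHTS luciferase splicing reporter: luminescence rises when SMN2 exon 7 is included in transfected HEK293 cells. Compound exposure lasted 30-36 h at 37C, with 4.5 mM final sodium butyrate as control, followed by a ONE-Glo read.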
NPC1 prom act: NPC1 promoter activation; hit rate 2.4% among 320,000; Huh7 NPC1 promoter luciferase reporter, 24 h; Potency, µM (highest dose often 9.22 µM), for inactives: top-dose activation, most hits filed as activators; also: % of control where 0% means no effect; nearly all actives have a fitted effect of over 60% in size
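Luminescence read-out of NPC1 promoter-driven luciferase in stably transfected Huh7 cells; compounds delivered in DMSO and left 24 h at 37C, 5% CO2, qHTS titration format.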
Starred values were filed as active, the others as inactive; ? = inconclusive; · = no result given. This is a sample that favours compounds with a hit; in the whole collection about 9.4% have one here. Calls follow the shape of the dose curve; as a rule, active = well fitted curve in the direction sought with a large enough effect; inconclusive = small, poorly fitted or top-dose-only effect, or another doubt; inactive = no such curve, though single readings can be large; an effect the other way counts as inactive or inconclusive. Potency is read from the fitted curve at half-maximal effect.

SMILES	FLuc counter	ELG1 DNA repair	Rab9 promoter act	ELG1 genotox	SMN2 splice up	NPC1 prom act
COc1ccc2[nH]c3nc(SCc4nnc(-c5ccccc5)o4)nnc3c2c1	-11%	16µM*	9%	1%	-47%	8%
CCC(Cn1nnc2ccccc2c1=O)NC(=O)Nc1ccccc1Cl (stereo not drawn)	-7%	·	·	·	17%	·
Cc1cc(C)cc(-n2ccnc2SCC(=O)Nc2ccc(C)cc2C)c1	-18%	·	·	·	·	·
CC(=O)Nc1cccc(-c2nc3ccc(NC(C)=O)cc3s2)c1	3µM*	?	0.89µM*	?	13µM*	3.2µM*
CN(C(=O)c1ccc2c(c1)N(Cc1cccc(Cl)c1)C(=O)c1ccccc1S2(=O)=O)C1CCCCC1	7%	·	·	·	·	·
O=C(Nc1ccc(N2CCCC2)cc1)c1ccc(Br)o1	11µM*	?	0.35µM*	?	?	0.5µM*
COc1ccc(C(=O)/C=C/C(=O)N(Cc2ccc3c(c2)OCO3)C(C(=O)NC2CCCCC2)c2ccncc2)c(O)c1 (stereo not drawn)	-2%	7.3µM*	2%	-5%	-28%	-1%
CS(=O)(=O)c1ccc2nc(NC(=O)c3ccc(Cl)cc3)sc2c1	?	0%	24%	0%	·	3%
COc1cc(OC)c(OC)cc1/C=C1\CCC/C(=C\c2cc(OC)c(OC)cc2OC)C1=O	2%	15µM*	-4%	-14%	·	-1%
O=C(Nc1ccccc1C(=O)Nc1nncs1)c1ccccc1	21µM*	21µM*	-2%	-8%	·	-3%
NS(=O)(=O)c1ccc(NC(=S)N2CCN(C(=O)C3CCCO3)CC2)cc1 (stereo not drawn)	4.8µM*	-15%	0%	-13%	·	16%
CC(=O)c1ccc(NC(=O)CN(C)S(=O)(=O)c2cccc3nsnc23)cc1	-3%	·	·	·	21%	·
O=C(CN1C(=O)CCC1=O)c1ccc(-c2ccccc2)cc1	?	?	?	17%	4µM*	24%
COc1ccc(-c2cc(-c3cccs3)c(C#N)c(SCC(=O)NCc3ccco3)n2)cc1	12µM*	?	-13%	?	13%	-20%
CC1Oc2ccccc2N(CC(=O)NC2CC2)C1=O (stereo not drawn)	1%	0%	0%	0%	·	-2%
COc1ccc(NC(=O)Cn2c(=O)ccc3cc(S(=O)(=O)N4CCCC4)ccc32)cc1Cl	-2%	·	·	·	·	·
CCOC(=O)CSc1nc(-c2ccccc2)ns1	15µM*	?	2%	1%	9%	-3%
COc1cccc(OC)c1C(=O)Nc1cc(C)nn1-c1nc2ccccc2[nH]1	2%	?	-1%	-11%	-26%	-5%
O=C(CSc1nc2ccccc2[nH]1)NCc1ccco1	-13%	?	13%	?	16%	8%
C(=N\n1cnnc1)/c1ccc(OCc2cccc3ccccc23)cc1	?	?	?	?	14µM*	?
CCOC(=O)Nc1cccc(NC(=O)c2cc(OC)cc(OC)c2)c1	?	15µM*	-2%	-7%	1%	?
CCOc1ccccc1NC(=O)Cn1cc(C(=O)c2ccc(Cl)cc2)c(=O)c2ccc(C)nc21	2%	·	·	·	·	·
O=C(CNC(=S)NC(=O)C1CCCCC1)c1ccccc1	12µM*	?	?	?	?	30%
O=C(c1cccc(S(=O)(=O)N2CCOCC2)c1)N(Cc1nnc(-c2ccccc2Cl)o1)C1CC1	?	?	-2%	0%	·	-4%
O=C(Nc1nnc(S(=O)(=O)N2CCCCCC2)s1)c1ccccc1F	17µM*	17%	19%	10%	·	22%
O=C(NCc1ccco1)c1ccc2ccccc2c1	13µM*	?	?	11%	17%	?
CCOc1cc(N2CCOCC2)c(OCC)cc1NC(=O)c1ccc(OC)cc1	5%	?	0%	-6%	-28%	-14%
